Test results from PubChem BioAssay (NCATS).
Records with an inconclusive call do not appear. Activity calls are given as the source filed them. Calls come from the whole dose curve; as a rule, active = well fitted cell-killing curve with a large enough effect; inconclusive = small, poorly fitted or top-dose-only effect, or effect the other way; inactive = no such curve, though single readings can be large or run the other way. Positions of bridges follow the written chain, without caps; N, C: chain ends. Non-standard residues stand in square brackets, D forms with d. Residues, ends and D or L forms follow the SMILES beside them. ξ: configuration not given here. *: point of attachment. Octanoyl(6-Me) = CCC(C)CCCCC(=O)*; ξThr(3R) = C[C@@H](O)C(N)C(=O)O; dDab = NCC[C@@H](N)C(=O)O; Dab = NCC[C@H](N)C(=O)O

assay: Quantitative High-Throughput drug screen in 47 multiple myeloma cell lines against the NCATS MIPE library collection: EJM_DSMZ cell viability assay (AID 1918926; note: nearly all actives have a fitted effect of over 30% in size); conditions: EJM myeloma cell viability, CellTiter-Glo ATP, 48 h; series mostly up to 45.8 µM; viability, % of control: at the top concentration
Summary of the method: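 Myeloma cell lines, 500 cells per well, exposed to MIPE 4.0 library compounds for 48 h at 37C, 5% CO2. Viability from ATP by CellTiter-Glo luminescence; normalised to DMSO (100%) and media-only (0%) wells.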
Potency is the fitted concentration of half-maximal effect.

SMILES	Potency	viability, % of control
CCOc1cc2ncc(C#N)c(Nc3ccc(OCc4ccccn4)c(Cl)c3)c2cc1NC(=O)C=CCN(C)C	372 nM (active)	
CC(C)(N)c1ccc(-c2nc3ccccc3nc2-c2ccccc2)cc1	23500 nM (active)	
C[C@H](O)[C@@H]1C(=O)N2C(C(=O)O)=C(S[C@@H]3CN[C@H](CNS(N)(=O)=O)C3)[C@@H](C)[C@@H]12		106% (inactive)
CC(C=CC(=O)NO)=C[C@@H](C)C(=O)c1ccc(N(C)C)cc1	469 nM (active)	
COc1ccc(S(=O)(=O)Nc2cccnc2Nc2ccc(O)cc2)cc1	296 nM (active)	
O=C(C[C@@H]1CC=CCCC(=O)O[C@H](c2ccccc2)CNC1=O)NCc1ccc(Cl)cc1	1.2 nM (active)	
CC[C@]12C=CCN3CC[C@@]4(c5cc([C@@]6(C(=O)OC)C[C@H]7C[C@@H](C(C)(F)F)CN(Cc8c6[nH]c6ccccc86)C7)c(OC)cc5N(C)[C@H]4[C@@](O)(C(=O)OC)[C@H]1OC(C)=O)[C@@H]32	118 nM (active)	
C=C1C(=O)O[C@H]2[C@@H]1CCC(C)=CCC[C@@]1(C)O[C@@H]21	5260 nM (active)	
CC[C@H](CC[C@@H](C)[C@H]1CC[C@H]2[C@@H]3CC=C4C[C@@H](O)CC[C@]4(C)[C@@H]3CC[C@]12C)C(C)C		119% (inactive)
Nc1nc(=O)n([C@H]2CSC(CO)O2)cc1F (stereo partly drawn)		101% (inactive)
COc1ccc(C=Cc2cc(OC)c(OC)c(OC)c2)cc1NC(=O)[C@H](N)CO	10.5 nM (active)	
CCNC(=O)Nc1ccc(-c2nc3c(c(N4CCOC[C@H]4C)n2)CCN(C2COC2)C3)cc1	7430 nM (active)	
Cc1ccc2nc(NCCN)c3ncc(C)n3c2c1	1480 nM (active)	
C[C@@H](Oc1ccc2[nH]nc(C=Cc3cnn(CCO)c3)c2c1)c1c(Cl)cncc1Cl	4180 nM (active)	
COc1cc(C(C)C)c(Oc2cnc(NC(CO)CO)nc2N)cc1I	469 nM (active)	
CC(=O)O[C@@]12CO[C@H]1C[C@H](O)[C@@]1(C)C(=O)[C@H](O)C3=C(C)[C@@H](OC(=O)C(O)[C@@H](NC(=O)OC(C)(C)C)c4ccccc4)C[C@@](O)([C@@H](OC(=O)c4ccccc4)[C@@H]21)C3(C)C (stereo partly drawn)		63.4% (inactive)
CC(=O)OCC(=O)[C@@]1(O)CC[C@H]2[C@@H]3CCC4=CC(=O)CC[C@]4(C)[C@@H]3C(=O)C[C@@]21C		88.3% (inactive)
CCC[C@H]1C[C@H](C(=O)N[C@@H]([C@@H]2O[C@@H](SC)[C@@H](O)[C@@H](O)[C@@H]2O)[C@H](C)Cl)N(C)C1		117% (inactive)
C[C@@H]1[C@H](C)CC[C@]2(C(=O)O)CC[C@]3(C)C(=CC[C@@H]4[C@@]5(C)C[C@@H](O)[C@H](O)[C@@](C)(CO)[C@H]5CC[C@]43C)[C@@H]12		99.7% (inactive)
CC(C)(O)[C@H]1CC[C@@](C)([C@H]2[C@@H](O)C[C@@]3(C)[C@@H]4C[C@H](O[C@@H]5O[C@H](CO)[C@@H](O)[C@H](O)[C@@H]5O)[C@H]5C(C)(C)[C@@H](O[C@@H]6OC[C@@H](O)[C@H](O)[C@@H]6O)CC[C@@]56C[C@@]46CC[C@]23C)O1		102% (inactive)
O=C(C=Cc1ccc(CN(CCO)CCc2c[nH]c3ccccc23)cc1)NO	235 nM (active)	
CCC(C)CCCCC(=O)N[C@@H](CCN)C(=O)NC(C(=O)N[C@H](CCN)C(=O)N[C@@H]1CCNC(=O)C([C@@H](C)O)NC(=O)[C@@H](CCN)NC(=O)[C@@H](CCN)NC(=O)[C@@H](CC(C)C)NC(=O)[C@H](Cc2ccccc2)NC(=O)[C@H](CCN)NC1=O)[C@@H](C)O (stereo partly drawn) ({Octanoyl(6-Me)}-[Dab][ξThr(3R)][dDab][dDab][Dab]F[dL][dDab][dDab][ξThr(3R)]; lactam 4-C)		99.4% (inactive)
CC(C)n1cnc2c(NCCc3ccc(O)cc3)nc(-c3csc4ccccc34)nc21	5900 nM (active)	
O=C(O)C[C@H](O)C[C@H](O)C=Cc1c(C2CC2)nc2ccccc2c1-c1ccc(F)cc1		82.8% (inactive)
COc1cc(N2CCC(C(N)=O)CC2)ccc1Nc1nc(N)c(Cl)c(Nc2ccccc2S(=O)(=O)C(C)C)n1	105 nM (active)	
CNC(=O)Nc1ccc(-c2nc(N3CC4CCC(C3)O4)c3cnn(C4CCC5(CC4)OCCO5)c3n2)cc1	3320 nM (active)	
Cc1noc(-c2ccc(CSCCC(=O)O)cc2)c1NC(=O)OC(C)c1ccccc1Cl (stereo not drawn)		92.1% (inactive)
COc1ccc(Nc2nccc(NCCO)n2)cc1		86.8% (inactive)
